The values below come from PubChem BioAssay AID651918 (Vanderbilt Specialized Chemistry Center, 2012).

Each structure is given as a SMILES string. Activity calls are given as the source filed them. No rule for the calls is given here.

This assay has as its target Histone deacetylase 1 (Homo sapiens) (UniProt Q13547). Briefly: HDAC1 enzyme inhibition, profiling panel, selectivity assay for E-cadherin restoration project, biochemical, HDAC isoform panel (AID 651918).

Histone deacetylase 1 (Homo sapiens), sequence (Q13547 whole entry, looked up, canonical isoform): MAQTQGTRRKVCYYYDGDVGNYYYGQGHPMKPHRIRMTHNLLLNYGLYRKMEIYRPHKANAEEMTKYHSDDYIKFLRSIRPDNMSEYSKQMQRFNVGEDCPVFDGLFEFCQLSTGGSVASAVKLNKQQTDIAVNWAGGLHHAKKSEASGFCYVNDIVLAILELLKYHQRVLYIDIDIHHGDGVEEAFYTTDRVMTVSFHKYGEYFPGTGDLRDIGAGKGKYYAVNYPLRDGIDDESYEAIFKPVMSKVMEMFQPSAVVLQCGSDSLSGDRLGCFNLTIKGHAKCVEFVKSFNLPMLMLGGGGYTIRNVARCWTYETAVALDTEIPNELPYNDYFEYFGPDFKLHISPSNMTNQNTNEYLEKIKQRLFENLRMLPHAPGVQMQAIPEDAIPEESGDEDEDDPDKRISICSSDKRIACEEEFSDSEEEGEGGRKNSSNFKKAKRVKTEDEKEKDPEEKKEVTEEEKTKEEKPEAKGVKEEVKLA

Consider `O=C(NCCCNC(=O)c1ccc[nH]c1=O)c1cc(-c2ccccc2)on1`, for which the molecule was called inactive.
